Reference: PubChem BioAssay (NCATS)
Inconclusive results are not listed. Values without a mark were called inactive. Active and inactive are the calls of the source. Calls follow the shape of the full dose curve.

Target: Retinoic acid receptor RXR-alpha (Homo sapiens) (UniProt P19793)
Experiment: qHTS assay for small molecule agonists of retinoid X receptor alpha signaling (AID 588544)
Conditions: HEK293T RXRa-UAS-bla, beta-lactamase reporter, 18 h; series mostly up to 76.7 µM; activation: at the top concentration
From the text: NIH Chemical Genomics Center [NCGC] U.S. Environmental Protection Agency [EPA] National Institutes of Environmental Health Sciences [NIEHS] National Toxicology Program [NTP] NCGC Assay Overview The Retinoid X receptor (RXR), a nuclear hormone receptor is expressed in liver, spleen, placenta, epidermis, central nervous system. These receptors are able to form homo and heterodimers with other nuclear receptors and due to this heterodimerizing ability, RXR functions as master regulators producing diverse physiological effects. Three subtypes of RXR exist; alpha, beta and gamma. Retinoid X receptor alpha (RXR-alpha) has potential roles in metabolic signaling pathways, skin alopecia, dermal cysts, cardiac development, insulin sensitization etc. Therefore screening environmental chemicals on RXR-alpha signaling can be used for the studies focused on such therapeutic applications.
NCGC Assay Protocol Summary Using a beta-lactamase reporter-gene under control of Retinoid X receptor--alpha (RXR-alpha) response element, a cell-based assay [GeneBLAzer (RXR-alpha -UAS-bla assay developed by Invitrogen] was used to measure RXR-alpha ligands signaling. GeneBLAzer RXR-alpha -UAS-bla HEK293T cells were used with assay medium containing 2% charcoal-stripped FBS. The assay was performed in clear bottom black Greiner 1536-well plates. 9-cis-retinoic acid was used in the screen as the positive control. Library compounds were measured for their ability to stimulate the reporter gene activity. Compounds were screened in a titration series in 1536-well format. The fluorescence intensity (405 nm excitation, 460/530 nm emission) was measured using an EnVision plate reader. Data was normalized relative to 9-cis-retinoic acid control (500 nM, 100%), and DMSO only wells (basal, 0%). Concentration-response titration points for each compound were fitted to the Hill equation yielding concentrations of half-maximal stimulation (EC50) and maximal response (efficacy) values. qHTS protocol for RXR-alpha beta-lactamase assay in agonist mode [Step] [Parameter] [Value] [Description] 1. Reagent; 6 uL; 2500 cells/well 2. Incubation; 37 C for 4 hrs 3. Compounds; 23 nL; 0.59 nM to 92 uM 4. Controls (9-cis-retinoic acid); 23 nL, - One column with dose response, start 38 uM, 1:3 dilutions in duplicates - Final concentrations of 500 nM and 50 nM in two columns 5. Incubation; 37 C for 18 hrs 6. Detection reagent; 1 uL of CCF4-dye 7. Incubation; RT for 2 hrs 8. Detection; Fluorescence; Envision plate reader

Chain of Retinoic acid receptor RXR-alpha (Homo sapiens) (P19793 whole entry, looked up): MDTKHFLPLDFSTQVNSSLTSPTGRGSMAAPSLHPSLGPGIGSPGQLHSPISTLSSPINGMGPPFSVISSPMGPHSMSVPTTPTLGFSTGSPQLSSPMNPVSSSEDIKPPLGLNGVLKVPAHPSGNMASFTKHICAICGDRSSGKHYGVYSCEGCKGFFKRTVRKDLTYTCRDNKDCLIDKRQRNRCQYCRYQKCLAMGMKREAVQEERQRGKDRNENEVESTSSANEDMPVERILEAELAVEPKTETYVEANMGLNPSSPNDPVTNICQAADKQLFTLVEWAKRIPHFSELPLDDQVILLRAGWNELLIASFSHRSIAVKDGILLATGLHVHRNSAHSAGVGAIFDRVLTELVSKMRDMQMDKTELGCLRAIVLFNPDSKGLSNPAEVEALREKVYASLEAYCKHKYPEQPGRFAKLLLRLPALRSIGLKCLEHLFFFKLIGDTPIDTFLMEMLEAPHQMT

Q: Which “activation” value does the source give for `CC1=CCC(C(C)(C)O)CC1` (stereo not given) here?
A: 16.1%

Q: With `O=C(O)CCC(=O)C(=O)O` as the compound, how does the “activation” value read?
A: 0.0561%

Q: For `CCCCCCCC(=O)O`, which outcome is on record?
A: inactive

Q: `Nc1ccn([C@H]2CS[C@@H](CO)O2)c(=O)n1` was tested. Which “activation” value did it give?
A: 3.16%

Q: For `Cc1ccccc1`, which outcome is on record?
A: inactive

Q: `CCCCCCCC/C=C\CCCCCCCC(=O)O` was tested. Which outcome did it give?
A: inactive

Q: For `CC(O)CO` (stereo not given), which outcome is on record?
A: inactive

Q: For `CCOC(C)=O`, which “activation” value is on record?
A: 6.91%

Q: Which “activation” value does the source give for `CCCCC/C=C\C/C=C\CCCCCCCC(=O)O` here?
A: -15.6%

Q: Which “activation” value does the source give for `IC(I)I` here?
A: -16.6%

Q: `O=S(=O)(O)O` was tested. Which outcome did it give?
A: inactive

Q: Which “activation” value does the source give for `O=CCCCC=O` here?
A: -10.2%

Q: With `CC(C)=O` as the compound, how does the “activation” value read?
A: -3.09%

Q: `CC1=C2[C@@H]([C@H](C)CC[C@H]2/C=C(\C)C(=O)O)[C@H](O)C1` was tested. Which “activation” value did it give?
A: -8.81%

Q: With `O=C(O)CN(CCN(CC(=O)O)CC(=O)O)CC(=O)O` as the compound, how does the outcome read?
A: inactive
